# From PubChem BioAssay (NCI)
# About 83,000 compounds went through this panel and 20% of them were active in at least one assay; those are over-represented in the sample as a whole.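 The test compound was applied at a single concentration to cells in 96-well plates for 48 hours, and percent growth was recorded.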 Activity calls are given as the source filed them. How the source made its calls: active means growth percent below 10; inactive means the rest.
# Tested on: HL-60(TB) leukemia
# Experiment: NCI-60 one-dose screen, 48 h (100 = growth as untreated, 0 = no growth, -100 = all killed)
# Details: 10 µM unless noted
row,Structure (SMILES),growth
1,N#Cc1c(-c2ccc(Cl)cc2)cc(-c2ccccc2)nc1OCc1ccccc1,77.3% (inactive)
2,O=C(NC(=S)N1CCN(c2ncnc3c2cnn3-c2ccccc2)CC1)c1ccc(Br)cc1,90.8% (inactive)
3,Clc1cccc(Cl)c1/C=C/c1cc(/C=C/c2ccc(Br)cc2)c2ccccc2n1,101% (inactive)
4,N#Cc1c(NC(=O)c2ccc(C(F)(F)F)cc2)sc2c1CCC(=O)C2,7.73% (active)
5,O=c1cc(-c2ccccc2)oc2cc(OCCCNCc3ccccc3)cc(O)c12,-46.3% (active)
6,O=C(CSc1nc2ccccc2c(=O)[nH]1)NNC(=O)c1ccccc1Cl,105% (inactive)
7,O=C(c1ccc(Cl)cc1)C1[C@H](c2ccccc2Cl)[C@@H](c2ccccc2)NC12C(=O)Nc1ccc(Cl)cc12 (stereo partly drawn),-39.9% (active)
8,COC(=O)/C=C/c1cccc2c1C(=O)NC(C)(c1cc3cc4ccccc4cc3oc1=O)N2 (stereo not drawn),54.7% (inactive)
9,O=C(Nc1ccc(I)cc1)Nc1nc2ccc([N+](=O)[O-])cc2s1,-37.3% (active)
10,CCCSc1nc(NCCc2c[nH]c3ccccc23)c(C#N)c(-c2ccc(OC)cc2)n1,40.7% (inactive)
11,CNCc1cccc2c1OCCCCCC[C@@](C)(O)CC1(CC1)S(=O)(=O)c1ccc(cc1)-c1cnc(N)c(n1)C(=O)N2,-61.1% (active)
12,Cc1ccc(NC(=O)[C@]23CCC(C)(C)CC2C2=CCC4[C@@]5(C)C[C@@H](O)[C@H](O)[C@@](C)(CO)C5CC[C@@]4(C)[C@]2(C)CC3)cc1 (stereo partly drawn),-15.4% (active)
13,COc1cc(Nc2nc(O)c(/C=C3\C=Nc4ccccc43)s2)cc(OC)c1OC,-16% (active)
14,NS(=O)(=O)c1ccc(NC(=O)CSc2ccc(-c3ccc(Cl)cc3)nn2)c(Br)c1,98% (inactive)
15,CN(C)c1ccnc(CNCCSC2(c3ccc(C(F)(F)F)cc3)c3ccccc3CCc3ccccc32)c1,-41.9% (active)
16,COc1ccccc1[C@H]1C(C(=O)c2ccc(O)cc2)C2(N[C@@H]1c1ccccc1)C(=O)Nc1ccc(Br)cc12 (stereo partly drawn),10.5% (inactive)
17,O=C(COc1ccc(NC(=O)Nc2ccc(Cl)c(Cl)c2)cc1)N=Nc1c(O)[nH]c2ccc([N+](=O)[O-])cc12,92.4% (inactive)
18,CC1=C(C(=O)OCc2ccccc2)C(c2ccc(N(C)C)cc2)n2c(nc3ccccc32)N1 (stereo not drawn),73.7% (inactive)
19,CCOC(=O)c1ccc(NC(=O)CSC(CC(=O)c2sc(Nc3ccccn3)nc2C)c2ccccc2F)cc1 (stereo not drawn),2.8% (active)
20,COc1ccc(-c2nc3ccc(C(=O)NN4C(=O)c5ccc([N+](=O)[O-])cc5C4=O)cc3[nH]2)cc1,104% (inactive)
21,CC1=C(C)C(=O)C(NCCN2CCOCC2)=C(Br)C1=O,-24.9% (active)
22,COc1cc(C2CC(c3ccc(C(F)(F)F)cc3)=Nc3c(N)nc(N)nc3N2)ccc1Oc1nc(Nc2ccc(F)cc2)nc(N(C)C)n1 (stereo not drawn),13.7% (inactive)
23,O=C(CSc1nnc(-c2ccc(-c3nc4ccc(Cl)cc4[nH]3)cc2)o1)Nc1ccc(Br)cc1,29.7% (inactive)
24,COc1ccc(/C=N/N=C(\C)c2ccc3c(c2)Nc2ccccc2S3)cc1O,34.2% (inactive)
25,CC1CC(c2ccc(N(C)C)cc2)=NN1c1nc(O)c(C2=c3cc(Br)ccc3=NC2=O)s1 (stereo not drawn),68.7% (inactive)
26,CN(C)C(=O)c1cc(-c2ccc3ncnc(N4CCc5cc(F)c(Cl)cc54)c3c2)cnc1N,-73.8% (active)
27,COc1ccc2[nH]c(O)c(N=NC(=O)COc3ccc(NC(=O)Nc4ccccc4)cc3)c2c1,96% (inactive)
28,COCOc1ccc2c(=O)c(C)c(C(=O)N[C@@H](Cc3ccccc3)C(O)C(=O)NCCc3ccc(OC)cc3)oc2c1 (stereo partly drawn),102% (inactive)
